Bioassay records (PubChem)
The list is not random: actives were taken first. Their share in the collection is about 3.4%.
GPR151 activ: activators of human GPR151, primary screen, cell-based, PathHunter beta-arrestin, luminescence; G-protein coupled receptor 151 (Homo sapiens), Q8TDV0; PathHunter beta-arrestin GPR151 cells; activation, % at 11.2 µM; 650,000 compounds, 1% hits; AID 1508602, 2020; in the data active = activation above about 4.9%;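 also: 0% = median of compound wells and 100% = cells with positive control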
Target sequence (Q8TDV0 whole entry, looked up): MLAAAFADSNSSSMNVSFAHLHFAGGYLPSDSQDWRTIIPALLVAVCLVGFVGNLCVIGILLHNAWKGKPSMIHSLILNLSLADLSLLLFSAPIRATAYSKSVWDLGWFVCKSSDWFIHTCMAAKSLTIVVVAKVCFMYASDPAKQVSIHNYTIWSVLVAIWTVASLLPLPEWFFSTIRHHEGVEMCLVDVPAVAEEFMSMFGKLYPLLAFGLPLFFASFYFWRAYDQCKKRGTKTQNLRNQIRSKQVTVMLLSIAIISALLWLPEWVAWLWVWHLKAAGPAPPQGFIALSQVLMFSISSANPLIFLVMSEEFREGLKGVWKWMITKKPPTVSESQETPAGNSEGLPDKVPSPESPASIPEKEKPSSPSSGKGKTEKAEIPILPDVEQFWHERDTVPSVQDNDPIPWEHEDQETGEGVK
TEAD-YAP inh: TEAD-YAP interaction inhibition, primary screen, TEAD-YAP interaction inhibitor project, luminescence, HEK-TIYL cells | TEAD-Gal4/YAP UAS-luciferase luminescence | 640,000 compounds, 1.4% hits | inhibition, % at 9.12 µM; in the data active = inhibition above about 32%;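 also: 0% = median of test compound wells and 100% = reference inhibitor wells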
FBW7 activator: FBW7 E3 ligase activators, primary screen, biochemical, AlphaScreen, human; F-box/WD repeat-containing protein 7 (Homo sapiens), Q969H0; AlphaScreen FBW7–phospho-cyclin E peptide binding, activator screen; normalized activity (activation), % at 26.1 µM; 650,000 compounds, 0.13% hits; AID 1259310, 2017; in the data active = normalized activity above about 1.9%;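 also: purified mutant Fbw7 with reduced substrate affinity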
MITF primary: MITF inhibitors, primary screen, biochemical, AlphaScreen, human | 650,000 compounds, 0.91% hits | AlphaScreen MITF homodimerization, bead proximity signal | Microphthalmia-associated transcription factor (Homo sapiens), O75030 | inhibition, % at 2.6 µM; in the data active = inhibition above about 50%;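 also: 0% = vehicle wells with protein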
MITF confirm: MITF inhibitors, retest of hits, confirmation, biochemical, AlphaScreen, triplicate. shares compounds with MITF primary. AlphaScreen MITF homodimerization, biotin/His-MITF beads. inhibition, % at 2.6 µM. 4,700 compounds, 16% hits;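 active = inhibition above a cutoff derived from the DMSO control wells, cut at about 28% in these data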;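 also: 0% = MITF dimer wells with DMSO only; inhibitors lower the bead chemiluminescence by keeping MITF from dimerizing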
AlphaScreen DR: AlphaScreen optical interference compounds, dose response, counter-screen, biochemical, HTS; shares compounds with MITF primary; AlphaScreen optical interference counterscreen, cell-free; IC50, µM; 480 compounds, 6% hits; call rule not given here
AlphaScreen intf2: AlphaScreen optical interference compounds, counter-screen for MITF inhibitor project, biochemical, triplicate; shares compounds with MITF primary; LysRS AlphaScreen counterscreen, signal interference; inhibition, % at 2.6 µM; 4,700 compounds, 7.6% hits; AID 1259376, 2018;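 active = inhibition above a cutoff derived from the DMSO control wells, cut at about 30% in these data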
Starred values were filed as active, the others as inactive; nt = not tested or not shown.

SMILES | GPR151 activ | TEAD-YAP inh | FBW7 activator | MITF primary | MITF confirm | AlphaScreen intf2 | others
CCCCN(C)c1nnc(NC(=O)Nc2ccc(CC(=O)OCC)cc2)s1 | -0.4 | 2.3 | 0.1 | 6.5 | nt | nt
COc1cccc(NC(=O)c2sc3nc(N)c(C#N)c(-c4ccc(C(C)C)cc4)c3c2N)c1 | 1.4 | -5.3 | 0.0 | 52.0* | -2.5 | -8.5
O=C(CSCc1ccccc1)Nc1cc(-c2ccccc2)nn1CCO | -0.1 | -3.9 | 0.0 | -10.1 | nt | nt
O=c1oc2ccc3ccccc3c2cc1-c1nc(-c2ccc([N+](=O)[O-])cc2)n[nH]1 | 1.2 | 5.0 | -0.1 | 71.9* | 6.7 | 12.9
COc1ccc(S(=O)(=O)N2CCN(Cc3cccc(Br)c3)CC2)cc1 | 0.3 | -21.2 | -0.1 | 51.8* | 6.7 | 14.2
COc1cc(CN2CCC(Cn3c(C)nc4ccccc43)CC2)cc(OC)c1 | -0.4 | 9.0 | -0.3 | 58.7* | 7.8 | 16.4
CCN1CCN(CC(=O)NCc2ccco2)CC1 | -0.5 | 8.6 | 0.1 | 80.0* | 13.2 | 4.5
COc1ccc(NC(=O)N2CCC(CN3CCOCC3)CC2)c(OC)c1 | 3.8 | -1.5 | 0.3 | 9.0 | nt | nt
COc1ccc(C2CC(c3ccc4ccccc4c3O)=NN2)cc1OC (configuration not stated) | 0.9 | -21.6 | 0.0 | 13.6 | nt | nt
O=[N+]([O-])c1ccc(Cc2nnc(-c3ccc(F)cc3)o2)cc1 | -0.5 | -35.6 | 0.5 | 21.1 | nt | nt
Cc1[nH]n(-c2ccccc2)c(=O)c1C(c1cccc(Br)c1)c1c(C)[nH]n(-c2ccccc2)c1=O | -1.1 | 0.7 | -0.7 | 0.5 | nt | nt
CC(=O)C(/C=N/NC(=O)c1ccccn1)=C(\C)O | 3.4 | 8.4 | -1.7 | 58.8* | 33.3* | 56.8*
CCc1cccc(OCC(O)CNCc2cccnc2)c1 (configuration not stated) | 1.2 | 2.6 | -0.1 | 76.2* | -13.8 | 17.8
c1ccc2c(OCCCCN3CCOCC3)cccc2c1 | -0.6 | -19.2 | -0.3 | 27.3 | nt | nt
CC1(C)CC(=O)C=C(Nc2sc3c(c2C(N)=O)CCCC3)C1 | 0.6 | 10.2 | -0.1 | 80.7* | 2.2 | 32.6*
CCS(=O)(=O)N1CCN(Cc2cccnc2)CC1 | -0.7 | 0.3 | 0.0 | 78.3* | 11.0 | 12.3
CNCCOc1ccc(C(C)(C)c2ccccc2)cc1 | -0.6 | -5.5 | 0.7 | 51.6* | 6.4 | 18.3
Cc1ccc(C)c(/C=C2\SC(N)=NC2=O)c1 | -0.2 | -6.9 | -0.1 | -1.8 | nt | nt
COc1ccc(C(=O)NNC(=O)CSc2nc3sc(C)c(C)c3c(=O)[nH]2)cc1 | 4.5 | 7.1 | 0.0 | 16.9 | nt | nt
CN(C)CCOc1ccc2ccccc2c1 | 0.3 | -0.4 | -0.1 | 75.9* | -17.1 | -2.6
CSc1ccc(CN2CCN(CCCc3ccccc3)CC2)cc1 | 4.1 | 1.5 | -0.1 | 63.5* | 0.1 | 2.6
CCCCNCCCOc1ccc(OCC)cc1 | -0.2 | 6.5 | 0.1 | 51.4* | 6.9 | 6.2
CCOc1ccccc1/C=N/NC(=O)c1ccccn1 | -2.5 | -40.0 | -0.1 | 7.0 | nt | nt
CC(=O)N(C)c1ccc(OCC(O)CN2CCN(c3ccccn3)CC2)cc1 (configuration not stated) | -0.9 | -1.1 | -0.2 | 65.2* | 6.3 | 13.2
COC(=O)c1ccc2c(=O)n(Cc3ccc(C(=O)NC4CCCC4)cc3)c(=S)[nH]c2c1 | 0.0 | -4.2 | -0.1 | -11.7 | nt | nt
SMILES | GPR151 activ | TEAD-YAP inh | FBW7 activator | MITF primary | MITF confirm | AlphaScreen intf2 | others
C=Cc1ccc(Cn2c(C)c(CNCc3ccc(C)o3)c(C(=O)O)c2C)cc1 | 0.5 | 7.3 | -0.2 | 17.8 | nt | nt
CC(=O)N1CCN(C2=NC(=O)/C(=C\c3ccc(Cl)cc3)S2)CC1 | -0.1 | 1.8 | -0.2 | 1.3 | nt | nt
NC(=O)c1ccc(NC(=O)Cn2cc(S(=O)(=O)Cc3ccccc3)c3ccccc32)cc1 | -0.1 | -3.8 | 0.2 | 7.5 | nt | nt
CC(=O)NC1(c2ccccc2)CCN(C(=O)N2CCOCC2)CC1 | -0.3 | 7.3 | 1.1 | 81.7* | 11.4 | 16.3
COc1cc(/C=N/NC(=O)CC#N)ccc1OCc1ccccc1Cl | -0.6 | -7.2 | -0.1 | -0.7 | nt | nt
FC(F)(F)c1cccc(N2CCN(Cc3cccnc3)CC2)c1 | -0.8 | 6.8 | -0.1 | 45.6 | nt | nt
COc1ccc(Br)cc1CN1CCN(S(=O)(=O)c2ccc(F)cc2)CC1 | -1.3 | 9.3 | 0.0 | 58.9* | 0.9 | 10.5
CS(=O)(=O)N1CCN(Cc2ccncc2)CC1 | 0.6 | 4.7 | -0.2 | 78.5* | -6.0 | 15.0
COc1cccc(CN2CCCCC2c2cccnc2)c1OC (configuration not stated) | 0.3 | -5.8 | -0.1 | 73.4* | 14.0 | 13.5
Cc1ccc(/C=C/C(=O)NCc2ccccn2)o1 | 1.5 | 0.9 | -0.7 | 61.0* | 39.0* | 19.0 | AlphaScreen DR=>6.48
O=C(Nc1cc(Oc2ccc(F)cc2)cc(Oc2ccc(F)cc2)c1)c1nn2c(C(F)(F)F)cc(-c3ccccc3)nc2c1Cl | 2.1 | 0.1 | -0.1 | 18.8 | nt | nt
COc1cc(-c2ccc(NC(=O)C3CCCO3)c(OC)c2)ccc1NC(=O)C1CCCO1 (configuration not stated) | 3.8 | -7.1 | -0.3 | -4.2 | nt | nt
CC(=O)n1c2c(c3ccccc31)OC(N)=C(C#N)C2c1cccc([N+](=O)[O-])c1 (configuration not stated) | 0.2 | 9.3 | 0.0 | 57.8* | 7.3 | 14.0
c1ccc(N2CCCC2=Nc2ccncc2)cc1 | 0.0 | -2.2 | -0.2 | 68.4* | 6.1 | 10.6
O=C(CN1c2cccc3cccc(c23)S1(=O)=O)Nc1ccc(F)c(F)c1 | 0.1 | -8.1 | -0.2 | -4.6 | nt | nt
CC[C@H](C)[C@@H]1NC(=O)[C@H]2CN(C(=O)NC3CCCCC3)CCN2C1=O | 2.2 | -0.4 | -0.5 | 73.5* | 69.9* | -10.8 | AlphaScreen DR=>6.48
O=C(CCCOc1ccccc1)Nc1ccc(S(=O)(=O)Nc2ncccn2)cc1 | -1.6 | -5.5 | -0.3 | 0.2 | nt | nt
CN(C(=S)NC(=O)C1(C)CC1(Cl)Cl)c1ccccc1 (configuration not stated) | -0.6 | -3.0 | 0.0 | 50.6* | -1.0 | 17.6
NC(=O)c1cc(NC(=O)COC(=O)COc2cccc(C(F)(F)F)c2)cc(C(N)=O)c1 | 1.0 | 0.8 | 0.1 | 53.1* | 48.5* | 2.9 | AlphaScreen DR=>6.49
C[C@@H]1NC(=O)[C@H]2CN(C(=O)NC3CCCCC3)CCN2C1=O | -0.7 | 11.3 | -0.4 | 77.2* | 73.8* | -10.4 | AlphaScreen DR=>6.48
CC(CCC(=O)O)(c1ccc(O)c([N+](=O)[O-])c1)c1ccc(O)c([N+](=O)[O-])c1 | 0.7 | -11.6 | -0.1 | -6.0 | nt | nt
CN(C)C1C(=O)C(C(N)=O)=C(O)C2(O)C(=O)C3=C(O)c4c(O)ccc(Cl)c4C(O)C3CC12 (configuration not stated) | 1.2 | nt | -0.1 | 36.0 | nt | nt
CC1CCC(N2CCN(CC3CC=CCC3)CC2)CC1 (configuration not stated) | -0.8 | 1.9 | 0.2 | 62.5* | 1.6 | -0.4
O=[N+]([O-])c1ccc(CN2CCN(Cc3ccc4c(c3)OCO4)CC2)s1 | 0.8 | 4.2 | 0.0 | 56.4* | 6.8 | 4.3
